This note sets out measurements from PubChem BioAssay (Tox21).

Where “and” joins values, the source holds several entries; their conditions need not be identical. Equal entries are not always repeated. Inconclusive results are not listed. Where a structure was tested more than once in an assay, its records may differ in their call. Calls of active or inactive are those of the source. Unless noted, the call rests on the fitted dose curve; in most records, active means well fitted curve in the direction sought with a large enough effect in the repeat runs; inconclusive means weak or mixed curves; inactive means no such curve, though single readings can be large; an effect the other way counts as inactive or inconclusive.

Experiment [1] can be described thus: qHTS assay to test for compound auto fluorescence at 535 nm (green) in HEK293 cells (AID 720680). Background: In qHTS, concentration-response curves come from the screen itself.
The nature of experiment [2]: qHTS assay to test for compound auto fluorescence at 460 nm (blue) in HEK293 cell free culture (AID 720681). Further: potency means the concentration at half of the fitted maximal effect. The gist of the method:
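Test compounds were pinned into cell-free culture medium (DMEM with 10% FBS) and fluorescence was read directly at Ex/Em 405/460 nm. Signals were expressed as fluorescence equivalents of triamterene, with DMSO vehicle as control.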

A short description of experiment [3]: qHTS assay to test for compound auto fluorescence at 535 nm (green) in HEK293 cell free culture (AID 720682). The essentials: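 Using fluorescein as calibrant, autofluorescence was quantified at 485/535 nm in cell-free DMEM containing 10% FBS after pintool addition of compound or vehicle.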
A short description of experiment [4]: qHTS assay to test for compound auto fluorescence at 590 nm (red) in HEK293 cell free culture (AID 720683). The gist of the method: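 Tox21 10K library compounds were pinned into cell-free DMEM with 10% FBS and fluorescence was read at excitation 540 nm. Activity is expressed as Rose Bengal sodium equivalency.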
Experiment [5] in a line: qHTS assay to test for compound auto fluorescence at 590 nm (red) in HepG2 cell free culture (AID 720684). The essentials:
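Red fluorescence (540 nm excitation, 590 nm emission) was measured after compound transfer into cell-free MEM supplemented with 10% FBS. Values are equivalencies against Rose Bengal sodium.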

A short description of experiment [6]: qHTS assay to test for compound auto fluorescence at 460 nm (blue) in HepG2 cell free culture (AID 720685). Further: potency means the concentration at half of the fitted maximal effect. The gist of the method:
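Compound (23 nL) or DMSO pinned into cell-free MEM with 10% FBS; blue fluorescence read at 405/460 nm excitation/emission, expressed as auto-fluorescence equivalency to triamterene.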

A short description of experiment [7]: qHTS assay to test for compound auto fluorescence at 535 nm (green) in HepG2 cell free culture (AID 720686).
The nature of experiment [8]: qHTS assay to test for compound auto fluorescence at 460 nm (blue) in HepG2 cells (AID 720687). The essentials:
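Cells (2,000/well in MEM with 10% FBS) attached overnight at 37 C, then were exposed to compound or DMSO for 1 hr at 37 C, 5% CO2. Fluorescence read at Ex/Em 405/460 nm, expressed as triamterene-equivalent signal.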

Experiment [9] in a line: qHTS assay to identify small molecule antagonists of the glucocorticoid receptor (GR) signaling pathway - cell viability counter screen (AID 720693). Further: nearly all actives have a fitted effect of over 55% in size. Further: potency means the concentration at half of the fitted maximal effect.
Experiment [10] is described as follows: qHTS assay for identifying genotoxic compounds that show differential cytotoxicity against isogenic chicken DT40 cell lines with known DNA damage response pathways - wild type cell line (AID 743012). Further: nearly all actives have a fitted effect of over 60% in size. Further: potency means the concentration at half of the fitted maximal effect. The essentials: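 Wild-type DT40 cells (300/well) exposed to compounds for 40 hours at 37 C/5% CO2. Viability read by CellTiter-Glo luminescence after 30 min at room temperature.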

The nature of experiment [11]: qHTS assay for identifying genotoxic compounds that show differential cytotoxicity against isogenic chicken DT40 cell lines with known DNA damage response pathways - Rev3 mutant cell line (AID 743014). Further: nearly all actives have a fitted effect of over 55% in size. Further: potency means the concentration at half of the fitted maximal effect.
The nature of experiment [12]: qHTS assay for identifying genotoxic compounds that show differential cytotoxicity against isogenic chicken DT40 cell lines with known DNA damage response pathways - Rad54/Ku70 mutant cell line (AID 743015). Further: nearly all actives have a fitted effect of over 60% in size. Further: potency means the concentration at half of the fitted maximal effect.
The nature of experiment [13]: qHTS assay to identify small molecule antagonists of the androgen receptor (AR) signaling pathway - cell viability counter screen (AID 743033; further: nearly all actives have a fitted effect of over 45% in size; further: potency means the concentration at half of the fitted maximal effect).
Experiment [14] in a line: qHTS assay to identify small molecule antagonists of the androgen receptor (AR) signaling pathway using the MDA cell line - cell viability counter screen (AID 743041; further: nearly all actives have a fitted effect of over 45% in size; further: potency means the concentration at half of the fitted maximal effect). The gist of the method: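 MDA-kb2 AR-luc human breast carcinoma cells (MMTV-luciferase, AR/GR responsive) were treated with compounds plus R1881 agonist for 16 h at 37 °C. Viability was read as CellTiter-Fluor fluorescence in the same wells as the reporter assay.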

The target in experiment [15] is Glucocorticoid receptor (Homo sapiens) (UniProt P04150). Nature of the experiment: qHTS assay to identify small molecule agonists of the glucocorticoid receptor (GR) signaling pathway (AID 720691; active means well fitted activation curve with a large enough effect in the signal ratio in the repeat runs, not every such curve was filed as active; the % refers to the signal ratio). The gist of the method: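 GR-bla HeLa cells carrying a GRE-driven beta-lactamase reporter, exposed to compounds for 18 h at 37 C. Reporter activation read as fluorescence after 2 h with LiveBLAzer B/G FRET substrate at room temperature.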

Experiment [16] shares this target. Nature of the experiment: qHTS assay to identify small molecule antagonists of the glucocorticoid receptor (GR) signaling pathway (AID 720692; active means well fitted inhibition curve with a large enough effect in the signal ratio in the repeat runs, not every such curve was filed as active; the % refers to the signal ratio; further: potency means the concentration at half of the fitted maximal effect). The essentials: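 GR-bla HeLa cells carrying a GRE-driven beta-lactamase reporter received compound after 4 h plating, then dexamethasone (5 nM final). After 18 h at 37C, the FRET substrate was loaded for 2 h at room temperature and fluorescence read.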

The target of experiment [17] is Androgen receptor (Homo sapiens) (UniProt P10275). The experiment can be described thus: qHTS assay to identify small molecule agonists of the androgen receptor (AR) signaling pathway (AID 743036; active means well fitted activation curve with a large enough effect in the signal ratio in the repeat runs, with a control signal flat, not every such curve was filed as active; the % refers to the signal ratio). The essentials:
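In this Tox21 qHTS, 2,000 HEK293 AR-bla cells per well were incubated with compounds for 16 h at 37C and 5% CO2. Fluorescence intensity was recorded 2 h after adding LiveBLAzer B/G FRET substrate at room temperature.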

Experiment [18] has the same target. The experiment can be described thus: qHTS assay to identify small molecule agonists of the androgen receptor (AR) signaling pathway using the MDA cell line (AID 743040; further: nearly all actives have a fitted effect of over 20% in size). The gist of the method:
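MDA-kb2 breast carcinoma cells stably carrying an MMTV-driven luciferase reporter (AR- and GR-responsive) were seeded and held 5 h at 37C, 0% CO2, then exposed to compounds in DMSO for 16 h. Luminescence was read 30 min after ONE-Glo addition.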

The target is the same in experiment [19]. The experiment can be described thus: qHTS assay to identify small molecule antagonists of the androgen receptor (AR) signaling pathway using the MDA cell line (AID 743042; further: nearly all actives have a fitted effect of over 55% in size; further: potency means the concentration at half of the fitted maximal effect). The essentials: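 MDA-kb2 cells (human breast carcinoma, stably carrying an MMTV-luciferase reporter responsive to AR and GR) were plated at 3,000 cells/well and preincubated 5 hr at 37C, then given compound plus R1881 agonist for 16 h. ONE-Glo luminescence was read.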
Tags describe the fitted curve by direction and shape or compound fluorescence and quenching.

Glucocorticoid receptor (Homo sapiens), sequence (P04150 whole entry, looked up): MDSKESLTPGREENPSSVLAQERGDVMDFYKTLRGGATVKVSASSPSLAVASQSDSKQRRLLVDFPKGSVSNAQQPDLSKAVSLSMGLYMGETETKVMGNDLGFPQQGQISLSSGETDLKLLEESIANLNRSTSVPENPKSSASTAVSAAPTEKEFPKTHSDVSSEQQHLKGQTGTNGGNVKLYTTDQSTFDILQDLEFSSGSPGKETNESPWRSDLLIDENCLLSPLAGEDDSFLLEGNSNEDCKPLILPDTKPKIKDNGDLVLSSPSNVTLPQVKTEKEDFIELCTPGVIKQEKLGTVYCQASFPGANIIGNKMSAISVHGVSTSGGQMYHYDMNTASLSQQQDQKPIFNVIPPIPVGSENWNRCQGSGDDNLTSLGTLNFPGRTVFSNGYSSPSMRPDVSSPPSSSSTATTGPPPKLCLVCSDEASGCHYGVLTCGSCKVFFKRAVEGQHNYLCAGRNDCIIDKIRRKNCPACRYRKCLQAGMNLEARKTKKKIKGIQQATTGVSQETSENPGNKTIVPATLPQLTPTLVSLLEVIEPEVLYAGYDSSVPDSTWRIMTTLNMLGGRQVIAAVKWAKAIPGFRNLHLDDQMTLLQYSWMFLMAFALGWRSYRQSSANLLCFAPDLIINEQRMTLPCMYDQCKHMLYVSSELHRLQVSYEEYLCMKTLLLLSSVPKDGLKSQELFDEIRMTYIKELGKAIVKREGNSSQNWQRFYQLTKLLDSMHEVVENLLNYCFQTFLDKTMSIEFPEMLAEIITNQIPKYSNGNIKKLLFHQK
Androgen receptor (Homo sapiens), sequence (P10275 whole entry, looked up): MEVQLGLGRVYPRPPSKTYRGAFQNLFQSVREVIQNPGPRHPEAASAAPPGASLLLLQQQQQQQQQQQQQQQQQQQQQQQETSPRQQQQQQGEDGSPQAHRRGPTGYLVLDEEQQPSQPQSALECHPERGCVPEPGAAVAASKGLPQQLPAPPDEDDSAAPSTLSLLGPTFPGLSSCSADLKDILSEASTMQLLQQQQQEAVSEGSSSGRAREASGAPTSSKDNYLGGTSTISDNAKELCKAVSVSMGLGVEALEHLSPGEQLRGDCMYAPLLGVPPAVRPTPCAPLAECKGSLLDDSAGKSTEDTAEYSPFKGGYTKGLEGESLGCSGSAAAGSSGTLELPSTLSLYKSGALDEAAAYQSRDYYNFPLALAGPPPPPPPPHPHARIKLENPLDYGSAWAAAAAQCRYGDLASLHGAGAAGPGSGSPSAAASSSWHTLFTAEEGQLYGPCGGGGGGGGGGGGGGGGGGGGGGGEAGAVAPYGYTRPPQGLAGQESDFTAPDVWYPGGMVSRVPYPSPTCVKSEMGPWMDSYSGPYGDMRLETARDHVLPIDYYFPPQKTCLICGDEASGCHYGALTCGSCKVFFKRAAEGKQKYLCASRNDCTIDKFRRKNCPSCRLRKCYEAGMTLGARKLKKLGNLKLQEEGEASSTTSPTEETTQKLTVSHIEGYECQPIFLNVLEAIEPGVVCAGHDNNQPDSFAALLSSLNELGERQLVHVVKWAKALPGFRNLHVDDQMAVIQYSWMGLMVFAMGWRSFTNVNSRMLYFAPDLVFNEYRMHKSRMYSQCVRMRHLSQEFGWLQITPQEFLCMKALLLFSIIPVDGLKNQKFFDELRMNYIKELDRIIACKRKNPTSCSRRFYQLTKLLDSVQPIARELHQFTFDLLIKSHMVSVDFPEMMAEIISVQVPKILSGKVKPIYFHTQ

Regarding `[O-]/[N+](=N\O)c1ccccc1`, the Potency result in [1], in [2], in [3], in experiment [4], in experiment [5] and in experiment [6] was “inactive” in each case. Moreover, the Potency result in [7], in experiment [8], in experiment [9], in experiment [10], in [11] and in experiment [12] was “inactive” each time. For the same compound, the Potency entry in experiment [13] and in [14] was “inactive” each time.
Regarding `C1CN(SSN2CCOCC2)CCO1`, the Potency result in experiment [1], in [2], in experiment [3], in [4], in experiment [5] and in experiment [6] was “inactive” in each case. In addition, the Potency entry in experiment [7], in [15], in experiment [9] and in experiment [14] was “inactive” in each case. Moreover, the Potency in experiment [10] was 27.3 µM (active); in experiment [11] it was 42.8 µM (active) and 27.3 µM (active).
In the case of `CC/C=C\C/C=C\C/C=C\CCCCCCCC(=O)O`, the Potency result in experiment [1], in [2], in [3], in experiment [4], in [5] and in experiment [6] was “inactive” throughout. The Potency entry in [7], in [9], in experiment [10], in [13] and in [14] was “inactive” each time. In addition, the Potency result in [11] is “inactive and 48.6 µM (active)”; in experiment [12] it was “inactive and 60.6 µM (active)”.
On to `C=CCOC(=O)C(=C)C`, for which the Potency result in experiment [1], in experiment [2], in experiment [3], in experiment [4], in experiment [5] and in [6] was “inactive” in each case. The Potency result in [7], in experiment [15], in experiment [16], in experiment [9], in experiment [10] and in experiment [11] was “inactive” in each case. The Potency result in [13] and in experiment [14] was “inactive” each time.
Take `COCCOCCOCCO`: the Potency result in experiment [1], in [2], in experiment [3], in experiment [4], in [5] and in [6] was “inactive” in each case. Besides, the Potency entry in [7], in [15], in experiment [16], in experiment [9], in experiment [10] and in experiment [11] was “inactive” each time. The Potency result in [12], in [13] and in experiment [14] was “inactive” throughout.
As to `C=CC(=O)OCCCC`, the Potency entry in experiment [1], in experiment [2], in [3], in experiment [4], in [5] and in [6] was “inactive” in each case. Further, the Potency entry in [7], in experiment [15], in experiment [16], in experiment [9], in experiment [10] and in experiment [11] was “inactive” each time. In addition, the Potency result in experiment [12], in experiment [13] and in experiment [14] was “inactive” in each case.
`CN(Cc1cnc2nc(N)nc(N)c2n1)c1ccc(C(=O)N[C@@H](CCC(=O)O)C(=O)O)cc1`: the Potency result in [1], in experiment [3], in [4], in experiment [5], in experiment [7] and in experiment [9] was “inactive” throughout. Moreover, the Potency entry in experiment [18], in experiment [14] and in experiment [19] was “inactive” each time. Besides, the Potency is 39.8 µM (active) in experiment [2]; 35.5 µM [fluorescent] (active) in [6]; 9.4 nM (active) and 1.7 nM (active) in [10]; 11.9 nM (active) and 1.7 nM (active) in experiment [11]; 13.3 nM (active) and 1.7 nM (active) in experiment [12]; 75.6 nM (active) in experiment [13]. In experiment [17], the outcome was inactive.
For `O=Cc1ccccc1C=O`, the Potency entry in experiment [1], in experiment [2], in experiment [3], in experiment [4], in experiment [5] and in [6] was “inactive” throughout. Moreover, the Potency result in [7], in experiment [13] and in [18] was “inactive” throughout. The Potency in [16] is 6.16 µM (active); in [9] it was 23.9 µM (active) and 4.36 µM (active); in experiment [10], 7.5 µM (active) and 2.73 µM (active); in [11], 8.41 µM (active) and 2.17 µM (active); in experiment [12] it was 11.9 µM (active) and 2.43 µM (active); in [14] it was 24.3 µM (active). Further, in experiment [19], the Potency is 8.63 µM (active).
With `CCC(Cc1c(I)cc(I)c(N)c1I)C(=O)O` (configuration not stated), the Potency result in [1], in experiment [2], in experiment [3], in experiment [4], in experiment [5] and in experiment [6] was “inactive” throughout. Besides, the Potency entry in [7], in experiment [15], in [9], in experiment [10], in experiment [11] and in experiment [12] was “inactive” each time. Besides, the Potency result in [13] and in experiment [14] was “inactive” each time.
For `Nc1ccc2c(c1)C(=O)c1ccccc1C2=O`, the Potency entry in experiment [1], in experiment [2], in experiment [3], in experiment [4], in [5] and in [6] was “inactive” throughout. Also, the Potency result in experiment [7], in experiment [15], in experiment [9] and in [14] was “inactive” in each case. Besides, the Potency in [11] was 60 µM (active) and inactive; in experiment [12], 9.51 µM (active) and 12.2 µM (active); in experiment [13] it was 48.1 µM (active) and inactive.
For the compound `C1COCCN1`, the Potency result in experiment [1], in experiment [2], in experiment [3], in experiment [4], in experiment [5] and in experiment [6] was “inactive” throughout. Also, the Potency result in experiment [7], in [9], in experiment [10], in experiment [11], in experiment [13] and in experiment [14] was “inactive” in each case.
For the compound `c1ccc2ncccc2c1`, the Potency result in [1], in experiment [2], in experiment [3], in experiment [4], in experiment [5] and in experiment [6] was “inactive” throughout. The Potency entry in experiment [7], in experiment [15], in [16], in [9], in experiment [10] and in experiment [11] was “inactive” throughout. Moreover, the Potency result in experiment [12], in experiment [13] and in experiment [14] was “inactive” throughout.
In the case of `ClC/C=C/CCl`, the Potency entry in experiment [1], in experiment [2], in [3], in experiment [4], in experiment [5] and in experiment [6] was “inactive” in each case. In addition, the Potency entry in experiment [7], in experiment [9], in experiment [10], in experiment [11], in [12] and in [13] was “inactive” each time. Besides, in experiment [14], the Potency result is “inactive”.
